Records with an inconclusive call do not appear. Active and inactive are the calls of the source. Calls come from the whole dose curve; as a rule, active = well fitted inhibition curve with a large enough effect; inconclusive = small, poorly fitted or top-dose-only effect; inactive = no such curve, though single readings can be large or run the other way.
Test: Confirmatory screen NINDS Rhodamine qHTS for Zika virus inhibitors (AID 1347161); note: nearly all actives have a fitted effect of over 60% in size
Conditions: purified enzyme assay, Rhodamine110 substrate fluorescence, 15 min; series mostly up to 114 µM; activity change, negative = inhibition: at the top concentration
Description: Avindra Nath, Ph.D., National Institute of Neurological Disorders and Stroke (NINDS), Bethesda, MD
Radhakrishnan Padmanabhan, Ph.D., Georgetown University (GU), Washington D.C.
Zika Virus causes congenital defects, including microcephaly and is associated with Guillain-Barre syndrome, eningoencephalitis and myelitis in infected adult. […] Using a target-based approach, we hope to establish a screening paradigm to uncover novel, cell-active NS2B-NS3 protease (Zika Virus) specific inhibitors from NCATS' collection of small molecules using qHTS.
Four assay panel was created to identify potential Zika Virus inhibitors. Namely, (1) GU unlinked NS2B-NS3 AMC tagged protease qHTS, (2) GU unlinked NS2B-NS3 Rhodamine tagged protease qHTS, (3) NINDS linked NS2B-NS3 AMC tagged protease qHTS, (4) NINDS linked NS2B-NS3 Rhodamine tagged protease qHTS. Active compounds were re-acquired and re-screened to confirm inhibition. Inhibitors were further screened against various confirmatory and counterscreens in dose response format.
Early Translation Branch (ETB)
National Center for Advancing Translational Sciences (NCATS), Rockville, MD
National Institute of Health (NIH), Bethesda, Maryland
For the linked assay, Nath lab (NINDS) provided the purified linked NS2B-NS3 protease which is consists of hydrophilic domain of NS2B linked to the NS3 protease domain by a flexible (-[…]-) linker. Control compound aprotinin is obtained from Thermo Scientific (#78432; Waltham, Massachusetts). Rhodamine110 substrate ([N-Cbz]-Nle-Lys-Arg-Arg-Rhod110-Arg-Arg-Lys-Nle-[N-Cbz]) was purchased from either Genscript or Bachem.
1536-well Protease (Rhodamine110 Substrate) Assay:
Briefly, 3 microL of enzyme (25 nM final concentration), in assay buffer (10 mM Tris-HCl pH 8.0 with 0.01% Tween 20) were dispensed into a 1,536-well solid-bottom black plate (Greiner Bio One, Monroe, NC). Twenty-three nL of compounds (final concentration range 7.28 nM to 114 microM) or control Aprotinin (final concentration range 3.47 nM to 114 microM) were transferred via Wako Pin-tool (Wako Automation, Richmond, VA). Samples were incubated (room temperature, protected from light) for 15 minutes followed by a 1 microL Rhodamine110 substrate addition (1.5 microM final concentration). Plates were then immediately read on a ViewLux High-throughput CCD imager (PerkinElmer, Waltham, MA) equipped with FITC fluorescence optics (480(20) nm excitation, 540(25) nm emission), then incubated (room temperature, protected from light) for 15 minutes (~15% conversion). The change in fluorescence intensity over the 15-minute reaction period was normalized against no-inhibitor and no-enzyme controls and the resulting percent inhibition data were fitted to a 4-parameter Hill equation. Aprotinin was used as intraplate control.
Potency is the fitted concentration of half-maximal effect.

Row | Structure (SMILES) | Potency | activity change, negative = inhibition
1 | COc1cc(Nc2nc3ccccc3nc2NS(=O)(=O)c2ccc(NC(=O)c3ccc(OC)c(C)c3)cc2)cc(OC)c1 | 2.78 µM (active) | 
2 | CC1=C(C(=O)OCc2ccccc2)C(c2ccc(-c3ccccc3)cc2)NC(=O)N1CCCCCC(=O)O (stereo unspecified) | 2.48 µM (active) | 
3 | C=C[C@H]1[C@H](O[C@@H]2O[C@H](CO)[C@@H](O)[C@H](O)[C@H]2O)OC=C(C(=O)OC)[C@H]1CCOC(=O)c1cc(O)c(O)c(O)c1 | 10.8 µM (active) | 
4 | O=C(Nc1ccc(S(=O)(=O)Nc2nccs2)cc1)C(c1ccccc1)c1ccccc1 | 4.41 µM (active) | 
5 | COC(=O)CCC(=O)OC[C@]1(C)CCC[C@@]2(C)C3CC[C@]4(C)C=CC3(CCC12)C4 (stereo partly specified) |  | -17% [at 64.7 µM] (inactive)
6 | CCc1c(-c2ccccc2)c(-c2ccccc2)nn1-c1ccccc1-c1cccc(OCC(=O)O)c1 | 3.12 µM (active) | 
7 | C/C=C/C1=CC2=C(CO1)C(=O)C(C)(O)C(OC(=O)c1c(C)cc(OC)cc1O)C2 (stereo unspecified) |  | -4.82% [at 64.7 µM] (inactive)
8 | C=CC/C=C\C/C=C\CCCCCCCc1cccc(O)c1C(=O)O | 2.73 µM (active) | 
9 | COc1ccc(C(=O)n2c(C)c(Cc3cccc(O[C@@H](C)C(=O)O)c3)c3cc(OC(F)(F)F)ccc32)cc1 | 1.11 µM (active) | 
10 | O=C(O)Cc1ccc2oc(-c3ccc(NC(=O)/C=C/c4ccc(Br)cc4)c(F)c3)nc2c1 | 2.21 µM (active) | 
11 | CC(C)(C)Nc1nc2cc(Cl)c(Cl)cc2nc1S(C)(=O)=O |  | 0.421% (inactive)
12 | OC/C=C/C=C/[C@H]1Cc2cc(O)cc(O)c2O1 | 27.8 µM (active) | 
13 | Nc1ncnc2c([C@@H]3N[C@H](CO)[C@@H](O)[C@H]3O)c[nH]c12 |  | -27.3% (inactive)
14 | CCCCc1ccc(C(=O)Nc2cc(-c3ccc(Cl)cc3)nn2-c2ccc(Cl)cc2)cc1 |  | -17.8% (inactive)
15 | CC1(C)CC2=C3C=CC4C5(C)CCC(O)C(C)(C)C5CCC4(C)C3(C)CCC2(C)C(O)C1 (stereo unspecified) | 10.8 µM (active) | 
16 | O=S(=O)(c1ccccc1)c1cnc2c(N3CCNCC3)cccc2c1 |  | 16.4% (inactive)
17 | CC(C)c1cccc2c(-c3ccccc3)cc(-c3ccc(-c4ccc(C(=O)O)cc4)[nH]3)nc12 | 2.21 µM (active) | 
18 | CC1(C)CCC(C)(C)c2cc(C3(c4ccc(C(=O)O)cc4)OCCO3)ccc21 | 7.84 µM (active) | 
19 | N#CC(c1ccnc(OCc2ccc(CN3CCOCC3)cc2)n1)c1nc2ccccc2s1 (stereo unspecified) | 31.2 µM (active) | 
20 | COc1ccc(Cl)c(Nc2nc3ccccc3nc2NS(=O)(=O)c2cccc(NC(=O)C(C)(C)N)c2)c1 | 5.55 µM (active) | 
21 | O=C(O)/C=C/c1ccc(-c2ccc(O)c(C34CC5CC(CC(C5)C3)C4)c2)cc1 | 1.24 µM (active) | 
22 | CC1(C)CC[C@]2(C(=O)O)CC[C@]3(C)C(=CCC4[C@@]5(C)C[C@@H](O)[C@H](O)C(C)(C)C5CC[C@]43C)C2C1 (stereo partly specified) | 6.07 µM (active) | 
23 | CCCCCCOc1cc2c(cc1N(C)c1ncc(C(=O)O)cn1)C(C)(C)CCC2(C)C | 4.41 µM (active) | 
24 | O=C(N/N=C/c1ccc(O)c(O)c1)c1cc2ccccc2cc1O | 6.55 µM (active) | 
25 | C#CCN(Cc1cc2c(=O)[nH]c(C)nc2cc1Br)c1ccc(C(=O)NCc2cccnc2)cc1 | 31.2 µM (active) | 
26 | COc1ccc(C(=O)C2CCN(CC(=O)N(Cc3nc4c(c(=O)[nH]3)COCC4)CC3CC3)CC2)cc1 |  | 4.89% (inactive)

From PubChem BioAssay (NCATS)
